Measurements from PubChem BioAssay AID1209 (Sanford-Burnham Center for Chemical Genomics, 2008).
In all, about 190,000 compounds went through this assay and about 810 (0.43%) were called active. Cut-off read from the data, not from the text of the source: active = inhibition above about 50%; inactive = the rest. The full list was thinned out, with actives kept by preference.

target: Mannose-6-phosphate isomerase (Homo sapiens) (UniProt P34949); experiment: inhibitors of human PMI, primary screen, biochemical, fluorescence intensity, coupled assay (AID 1209); conditions: purified PMI enzyme, at 20 µM, active compounds read high;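 note: plate controls were DMSO vehicle for no effect and wells lacking substrate for full effect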
Sequence (P34949 whole entry, looked up): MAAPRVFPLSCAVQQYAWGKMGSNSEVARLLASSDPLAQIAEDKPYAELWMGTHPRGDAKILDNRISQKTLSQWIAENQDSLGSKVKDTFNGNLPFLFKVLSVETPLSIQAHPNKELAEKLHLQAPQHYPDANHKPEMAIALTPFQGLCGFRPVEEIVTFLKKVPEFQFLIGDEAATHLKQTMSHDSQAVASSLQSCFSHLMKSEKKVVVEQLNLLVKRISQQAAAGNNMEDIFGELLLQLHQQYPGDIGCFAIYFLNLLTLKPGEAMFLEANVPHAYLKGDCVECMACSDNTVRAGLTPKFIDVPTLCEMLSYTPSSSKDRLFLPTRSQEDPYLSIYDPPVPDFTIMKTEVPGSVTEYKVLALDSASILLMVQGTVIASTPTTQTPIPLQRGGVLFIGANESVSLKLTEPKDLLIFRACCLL

inhibition, inactive:
Oc1ccc(CN2CCCCC2)c2cccnc12 43.3%
COc1ccccc1N1C(=N)S/C(=C\c2ccc(-c3ccccc3C(=O)O)o2)C1=O -36.9%
COc1ccc(CCNC(=O)c2nnn(-c3cccc(C)c3)c2N)cc1OC 4.4%
COC(=O)/C=C1\SC(=NC(=O)c2ccc(C)cc2)NC1=O 3.6%
COc1cccc(NC(=S)/C(=C(\[O-])c2ccc([N+](=O)[O-])cc2)[n+]2ccccc2)c1 -1.1%
Cc1ccc(NC(=S)NNC(=O)Cn2nc(C(F)F)cc2C(F)F)cc1 -10%
Cc1ccc(NC(=O)NC2C(NC(=O)Nc3ccc(C)cc3)N(C)C(=O)N2C)cc1 (stereo not given) 9.5%
O=C(Nc1ccc2c(c1)OC1(CCCC1)O2)C1CC1 0.2%
CCC(=O)Nc1ccccc1-c1nnn(CC(=O)N2c3ccccc3CC2C)n1 (stereo not given) 13%
C/C=C/c1c(F)c(F)c(Oc2ccc(C(=O)O)cc2)c(F)c1F -3.5%
O=C1CN(CC(=O)Nc2ccc(SC(F)F)cc2)CCN1 2.5%
CC(C)CC(c1nnnn1CCc1ccccc1)N1CCN(C(=O)c2ccco2)CC1 (stereo not given) 7.4%
O=C(c1ccc(C(=O)N2CCCc3ccccc32)s1)N1CCCc2ccccc21 -2.1%
O=C(CSc1nnc(-c2c[nH]c3ccccc23)o1)c1ccc(-c2ccccc2)cc1 9%
O=C(Nc1cc2c(oc1=O)CCCC2=O)c1cccc(Cl)c1 -17.4%
Cc1c([N+](=O)[O-])ccc(S(=O)(=O)N2CCC(C(N)=O)CC2)c1C 10.6%
O=C1OC(Nc2ccc(F)cc2F)c2ccccc21 (stereo not given) -10.1%
CCNc1ccc(C(=O)OCC(=O)NCCN2C(=O)CSC2=O)cc1[N+](=O)[O-] -6.6%
O=C(CSc1nccc(-c2ccc(Br)cc2)n1)NCCc1ccccc1 0.8%
Cc1ccc(NC(=O)CN(C)S(=O)(=O)c2cccc3cccnc23)cc1 11.9%
COc1cccc(C(=O)OCC(=O)NCCc2ccccc2)c1OC -5.9%
Cn1c(SCC(=O)N2CCOCC2)nnc1-c1cccc(NC(=O)c2ccccc2F)c1 2.1%
O=C(C1CCCC1)N1CCC(CO)(Cc2ccccc2Cl)CC1 0.9%
COc1ccc(N2C(=O)CN(Cc3cc(OC)c(OC)c(OC)c3)C2=S)cc1 -2.4%
CCN(CC)S(=O)(=O)c1ccc(/C=C/C(=O)OCC(=O)Nc2ccc(C(N)=O)cc2)cc1 -5.2%
C/C(=N\NC(=O)COc1ccc(C(C)(C)C)cc1)c1ccc2c(c1)OCCO2 19%
CN(CCO)c1nc(N)c2c(N)nc3c(c2c1C#N)CC(=O)N3Cc1cccs1 13.6%
O=C(CN1CCCCC1)NCCNc1ccc(C(F)(F)F)cc1[N+](=O)[O-] 3.9%
Cc1c(N=C2C(=O)Nc3ccccc32)c(=O)n(-c2ccccc2)n1C 0.4%
CC1(C)NC(=O)N(CCOCCOc2ccccc2-c2ccccc2)C1=O -2.9%
Cc1ccccc1N=Cc1c(O)n(-c2nccs2)c(=O)c2ccccc12 0.5%
CCOC(=O)C1C(=O)NC(SCC(=O)OC)=C(C#N)C1c1ccccc1OCC (stereo not given) 14.3%
Cc1ccccc1Cn1c(=O)sc2ccccc2c1=O 6%
O=c1cc(O)c2sc(Nc3ccc(F)c(Cl)c3)nc2[nH]1 41.4%
Cc1oc2cc(O)ccc2c(=O)c1-c1cnn(-c2ccccc2)c1 -5.2%
Cc1ccc(Cl)cc1NC(=O)N[C@@H](C)C(=O)O -0.2%
O=C(CSc1nc2ccc(Cl)cc2[nH]1)NCc1ccco1 1.5%
COc1ccc(N2C(=O)CSCC2=O)cc1OC 1.2%
COc1ccc(NC(=O)C(C)Oc2ccc(/C(C)=N\O)cc2)cc1 (stereo not given) -0.3%
CSc1cccc(NC(=S)N2CCC(N(C)C3CCCCC3C)CC2)c1 (stereo not given) -2.7%
O=[N+]([O-])c1cc2oc3c(c2c(C=NCc2ccncc2)c1O)CCCC3 27.8%
Oc1ccc(/C=N/n2c(-c3ccco3)csc2=Nc2cccnc2)c(O)c1 -1.6%
CC(=O)Nc1ccc(Nc2cc(N3CCOCC3)c3nonc3c2[N+](=O)[O-])cc1 -2.7%
COc1cccc(C(=O)NC(C)C(c2cccs2)N2CCN(C)CC2)c1 (stereo not given) 4.2%
O=C(N/N=C/c1ccc(N2CCOCC2)o1)c1cccc(F)c1 -2.7%
NC(=O)CSc1nnc(C2CC2)n1-c1ccccc1 -7.8%
COc1ccc(C(=S)N2CCN(c3cccc(Cl)c3)CC2)c(OC)c1 20.6%
Cn1c(C(C(=O)NCC2CCCO2)N(CCc2ccccc2)C(=O)Cn2nnc3ccccc32)nc2ccccc21 (stereo not given) 2.6%
CCN1CCN(C(=O)c2oc(=O)c3ccccc3c2-c2ccc(C)cc2)CC1 -1.6%
Cc1cc(C)cc(N2C(=O)c3nccnc3C2=O)c1 1.6%
O=C(COC(=O)/C=C/c1ccc(S(=O)(=O)N2CCOCC2)cc1)NCc1ccc(F)cc1 9.2%
CCOC(=O)c1c(NC(=O)Cn2cnc([N+](=O)[O-])n2)sc2c1CCCC2 18.4%
Cc1c(Br)c(=O)oc2c(Br)c(O)ccc12 -26.1%
O=C(COc1ccccc1O)N1CCN(C(=O)c2ccco2)CC1 4%
CCOc1cc(/C=C2\C(=O)N(Cc3ccco3)C(C)=C2C(=O)OC)ccc1O 27.7%
O=C(NCCN1CCOCC1)NC1(C(F)(F)F)Oc2ccccc2O1 8.2%
Cc1cnccc1CN(C)Cc1cn(C)nc1-c1ccc(Oc2ccccc2)cc1 14.4%
Cc1cc(C)n(-c2ccc(C(=O)Nc3cccc(S(=O)(=O)N(C)C)c3)cc2)n1 5.5%
CCN(CC)Cc1c(O)ccc2c(=O)c(-c3ccc4c(c3)OCCO4)coc12 5.6%
COc1cc(C(=O)N/N=C/c2ccc(OC)c(CN3CCN(c4ccc(F)cc4)CC3)c2)ccc1O 22.3%
CCN1C(=O)N(C)C2(c3ccccc3)N(C)C(=O)N(C)C12c1ccccc1 (stereo not given) 13.6%
NS(=O)(=O)c1ccc(CNC(=S)Nc2ccc(F)c(Cl)c2)cc1 17.2%
COc1ccccc1NC(=O)c1ccc(NC(=O)COC(=O)C2CCCCC2)cc1 10.6%
COc1ccc(NS(=O)(=O)c2ccc(N3CCOCC3)c(NC(=O)c3ccc(OC)cc3)c2)cc1 9.7%
Cc1ccccc1NC(=O)C(NS(=O)(=O)c1ccc2c(c1)c(=O)n(C)c(=O)n2C)c1ccccc1 (stereo not given) -1.4%
Cc1ccc(C(=O)CSc2n[nH]c(C)n2)cc1 48.5%
C=CC[n+]1c(/C=C2\C=Cc3cc(C)ccc3N2CC)ccc2ccccc21 16.7%
O=C(O)c1cc(S(=O)(=O)N2CCOCC2)ccc1N1CCOCC1 -1%
CN1CCN(Cc2cc(COCc3ccccc3)c3cccnc3c2O)CC1 43.5%
CCN(CC)C(=O)c1c(NC(=O)c2ccccc2)sc(C)c1C -0.5%
COc1ccc2[nH]cc(CCn3ccc(=O)c(C)c3C)c2c1 0.3%
CCOC(=O)c1c(NC(=O)Nc2cccc(Cl)c2)sc(C)c1C -4.2%
COc1ccc(Nc2cc(C)nc3ccccc23)cc1 16%
CN(C)c1ccc(NC(=O)Cn2ncn3c(cc4ccccc43)c2=O)cc1 22.7%
COc1ccc(CN2C(=O)Cc3c2nc(N)c2c(N)nc(N4CCCCC4)c(C#N)c32)cc1 40.5%
COc1ccc(C(=O)c2cnc(/N=C/N(C)C)s2)cc1 14.2%
Cc1ccc(Oc2ccc(NC(=O)c3ccco3)cc2)cc1 6.1%
CCOC(=O)c1c(N)sn(-c2ccccc2)c1=S 14.9%
Cc1ccc(NC(=S)Nc2cccc3cnccc23)cc1C -0.2%
CCC(C)(C)NC(=O)CN(Cc1ccc2c(c1)OCO2)C(=O)CCC(=O)Nc1nccs1 -5%
O=C(Nc1nc2ccc(S(=O)(=O)N3CCCC3)cc2s1)C1CCCCC1 7.3%

inhibition, active:
N#Cc1c(N2CCCC(O)C2)nc(N)c2c(N)nc3c(c12)CC(=O)N3C12CC3CC(CC(C3)C1)C2 (stereo not given) 64.7%
Cc1cccnc1Nc1nc(-c2ccc(O)c(O)c2)cs1 52.3%
COc1ccc(-c2ccc(C(=S)N3CCN(C(C)=O)CC3)o2)cc1 62%
COc1ccc(S(=O)(=O)Nc2cc(Sc3ncn[nH]3)c(O)c3ccccc23)cc1 98.7%
O=[N+]([O-])c1cccc(-c2noc(COc3ccccc3)n2)c1 57.3%
Oc1ccc2ccccc2c1C=NC1CCCCC1 79.8%
Cc1nc(NC(=O)c2ccccc2)sc1-c1csc(Nc2ccc(Cl)cc2)n1 53.1%
CC(=O)SC(C[N+](=O)[O-])c1cn(C(C)=O)c2ccccc12 (stereo not given) 63.1%
O=C(O)/C=C/C(=O)c1ccc2c(c1)NC(=O)CO2 64.4%
CCN1c2ccccc2N(C)C1(C)c1ccccc1 (stereo not given) 61.2%
O=[N+]([O-])c1c(NCCO)cc(N2CCCCC2)c2nonc12 57.8%
CCC1=[N+](C)c2cccc3cccc(c23)N1C 51%
O=C1NC(=S)S/C1=C\c1ccc(SCc2ccccc2)o1 80.4%
O=C(/C(=N/N=C/c1ccc(O)c(O)c1O)c1ccccc1)c1ccccc1 55.5%
Oc1ccc(Cl)cc1C=Nc1ccc2c3c(cccc13)CC2 50.8%
O=c1oc2c(O)c(O)cc3c(=O)oc4c(O)c(O)cc1c4c23 67.5%
Cc1cc(C)nc(N2CCCC(C(=O)Nc3nc4ccc(S(C)(=O)=O)cc4s3)C2)n1 (stereo not given) 51.4%
O=C(Nc1nnc(COc2ccc(Cl)cc2)s1)c1ccco1 62.4%
Oc1ccc(CNc2ccccc2)c2cccnc12 50.5%
